An excerpt weighted towards active compounds, which were near 4% of everything screened.
Casp7 inh – qHTS Assay for Allosteric/Competitive Inhibitors of Caspase-7; AID 889, 2007; P55210; Potency, µM (titrated, usually from 57.5 µM), actives largely listed as inhibitors; recombinant caspase-7, Ac-DEVD-AFC fluorescence rate; 75,000 tested, 0.02% active; active = well fitted inhibition curve with a large enough effect in the main read-out, with a control signal flat, not every such curve was filed as active; inconclusive = small, poorly fitted or top-dose-only effect, or a change in a side signal
Bst PK mod – Pyruvate Kinase. purified pyruvate kinase, luminescence ATP production; ribose 5-phosphate activator present at AC10. Potency, µM. 51,000 tested, 1.2% active; in the data active = potency below about 11 µM; inconclusive = mostly about 12 µM to 25 µM;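 the screen sought inhibitors and activators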
Caspase-1 inhib – qHTS Assay for Allosteric/Competitive Inhibitors of Caspase-1. Caspase-1 enzyme, Ac-WEHD-AFC fluorogenic rate. Potency, µM (highest dose often 57.5 µM), hits mostly inhibitors. 75,000 tested, 0.03% active
Luciferase inh – qHTS Assay for Inhibitors of Firefly Luciferase; 72,000 tested, 2.2% active; purified firefly luciferase, luminescence, 8 min; Luciferin 4-monooxygenase (Photinus pyralis), P08659; Potency, µM (doses to about 57.1 µM), most hits filed as inhibitors; note: nearly all actives have a fitted effect of over 40% in size
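Inhibition of light generation by firefly luciferase from ATP and luciferin was profiled with concentration-response curves per sample, ATP held at 10 uM within the enzyme's linear range. Plates were read by luminescence after an 8-minute ambient incubation.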
Tau filament bind – qHTS Assay for Tau Filament Binding | 71,000 tested, 2% active | Microtubule-associated protein tau (Homo sapiens), P10636 | AID 596, 2007 | recombinant tau filaments, thioflavin S fluorescence, 15 h; filaments grown with octadecylsulfate alongside compound | Potency, µM (highest dose often 57.1 µM);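 note: actives lower thioflavin S fluorescence by blocking filaments or displacing dye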
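Assay mix: 1 uM His-tagged tau, 30 uM sodium octadecylsulfate, thioflavine S dye in HEPES/NaCl/DTT buffer. Compound is added prior to the inducer. Fluorescence after 15 h at 37 C.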
Of the large screens only hits and unclear results are named; the others gave an inactive call. Unless noted, calls come from the whole dose curve; as a rule, active = well fitted curve in the direction sought with a large enough effect; inconclusive = small, poorly fitted or top-dose-only effect, or another doubt; inactive = no such curve, though single readings can be large; an effect the other way counts as inactive or inconclusive.

O=C(c1cc2nc(-c3ccco3)cc(C(F)(F)F)n2n1)N1CCN(c2ccccc2)CC1	Tau filament bind 10µM (no result: Bst PK mod)
COc1ccc(NC(=O)CN2c3cccc4cccc(c34)S2(=O)=O)cc1	Bst PK mod 1.4
COc1ccc2c(=O)c3c(=O)n(Cc4ccco4)c(C(C)C)nc3oc2c1	none
COc1ccc(Oc2ncc3nc(-c4cccc(C#N)c4)c(=O)n(Cc4cccc(OC)c4)c3n2)cc1	Caspase-1 inhib inconclusive, Tau filament bind 10µM (no result: Bst PK mod)
O=C(c1ccc2c3c(cccc13)C(=O)N(O)C2=O)N1CCCCC1	none (no result: Casp7 inh, Caspase-1 inhib, Tau filament bind)
CCOC(=O)c1ccc(-n2[nH]c(-c3ccccc3)cc2=O)cc1	Tau filament bind 15.8µM
CC1=C(C(=O)Nc2cc(-c3cccc(F)c3)[nH]n2)C2(CCCCC2)OC1=O	Casp7 inh inconclusive, Tau filament bind 13µM (no result: Bst PK mod)
OCCN1CCN(C(c2cccs2)c2ccc3cccnc3c2O)CC1 (centres undefined)	Tau filament bind 6.3µM
COc1ccc2nc3oc(C(=O)N4CCCCC4)cc3cc2c1	Bst PK mod inconclusive, Luciferase inh 13µM
CCSc1nnc(C)n1-c1ccc(C(=O)O)cc1	Bst PK mod 6.59
COc1ccc2c(c1)Sc1ccccc1N2CCN(C)C	Tau filament bind 16µM
O=C(Nc1ccc2c(c1)OCO2)C1CCN(S(=O)(=O)c2cccc3cccnc23)CC1	Bst PK mod 6.67
CCOC(=O)CSc1nc(N)c(C(=O)Nc2ccc(N(C)C)cc2)s1	Luciferase inh 13µM (no result: Casp7 inh, Caspase-1 inhib, Tau filament bind)
Cc1ccn2cc(C(=O)Nc3ccc4c(c3)OCCO4)nc2c1	Bst PK mod 7, Luciferase inh 6.31µM
CCCCCCCCCCCCCCCCCCNC(=O)OC[C@@H](COP(=O)([O-])OCC[n+]1ccsc1)OC	none (no result: Bst PK mod)
CN(C(=O)c1cc2nc(-c3ccco3)cc(C(F)(F)F)n2n1)C1CCCCC1	none (no result: Bst PK mod, Luciferase inh, Tau filament bind)
COc1cc(OC)c(C2N(c3ccc(Cl)c(Cl)c3)C(=O)C3CCCN32)cc1OC (centres undefined)	none
COc1ccc(-n2c(=O)c(-c3cc(F)cc(F)c3)nc3cnc(N4CCNCC4)nc32)cc1	Casp7 inh inconclusive, Tau filament bind 3.2µM (no result: Bst PK mod, Caspase-1 inhib)
CC1(C)[C@@H]2CC[C@@]1(CS(=O)(=O)Nc1ccccc1)C(=O)C2	none (no result: Bst PK mod)
O=C(CSc1nnc(SCc2ccc(Cl)cc2)s1)N1CCOCC1	Luciferase inh 13µM (no result: Bst PK mod)
CS(=O)(=O)N1CCC2(CCCN(Cc3ccccc3)C2)CC1	none (no result: Bst PK mod)
Nc1nc(-c2ccc3ccccc3c2)cc(-c2cc(-c3ccc4ccccc4c3)nc(N)n2)n1	none (no result: Bst PK mod)
CCC(c1nnc(SCC(=O)Nc2nnc(-c3ccccc3)o2)o1)N(C)C (centres undefined)	none
Clc1ccc2nc(N3CCCCC3)[nH]c2c1	Luciferase inh 12.6µM
O=C(c1cc(-c2ccco2)on1)N1CCN(c2ccccc2)CC1	none (no result: Bst PK mod)
O=C(/C=C/c1ccccc1)c1ccccc1	Luciferase inh 10µM (no result: Casp7 inh, Caspase-1 inhib, Tau filament bind)
Cc1ccc(S(=O)(=O)N2CCCC(C(=O)NC3=NCCS3)C2)cc1 (centres undefined)	Bst PK mod 6.3
CN(C)CCSCCO	none (no result: Bst PK mod)
COc1ccc([C@H]2Sc3ccccc3N(CCN(C)C)C(=O)[C@H]2OC(C)=O)cc1	none (no result: Bst PK mod)
O=c1c(-c2ccc(F)c(F)c2)nc2cncnc2n1Cc1ccc(F)cc1	Tau filament bind 16µM (no result: Bst PK mod)
O=C(CSc1ccc(Cl)cc1)N1CCOCC1	none
Nc1ncnc2c1nc(Sc1ccc(Cl)cc1)n2[C@@H]1O[C@H]2COP(=O)(O)O[C@@H]2[C@H]1O	none (no result: Bst PK mod)
O=C(c1ccncc1)N1CCC2(CC1)CCN(c1ccccn1)CC2	none (no result: Bst PK mod)
CCOC(=O)Nc1ccc2c(c1)N(C(=O)N1CCN(C)CC1)c1ccccc1S2	Tau filament bind 15.8µM
N=c1c(C(=O)NCc2ccco2)cc2c(=O)n3ccccc3nc2n1Cc1ccc(Cl)cc1	Casp7 inh inconclusive, Tau filament bind 3.2µM (no result: Bst PK mod, Caspase-1 inhib)
O=C(O)c1cccc(N=Nc2c(S(=O)(=O)O)ccc3c2C(=O)c2ccccc2C3=O)c1O	Tau filament bind 3.2µM (no result: Bst PK mod)
C[C@H]1[C@H](C)CC[C@@]2(C(=O)O)CC[C@]3(C)C(=CC[C@@H]4[C@@]5(C)CC[C@H](O)C(C)(C)[C@@H]5CC[C@@]43C)[C@@H]12	Tau filament bind inconclusive (no result: Casp7 inh, Bst PK mod, Caspase-1 inhib)
CCOC(=O)N1CCN(C(=O)CSc2nnc(-c3ccc(C)c(C)c3)o2)CC1	none (no result: Bst PK mod)
COc1ccc(NC(=O)C2CCCN(S(=O)(=O)c3ccc(C)cc3)C2)cc1OC (centres undefined)	Bst PK mod 5.4
CCCC12CN3CC(C)(CN(C1)C31C(=O)Nc3ccc(C)cc31)C2=O (centres undefined)	Tau filament bind 20µM
CCN1C(=C2C(=O)c3ccccc3C2=O)C=Cc2ccccc21	Tau filament bind 13µM (no result: Bst PK mod)
Cc1ccc2nsnc2c1S(=O)(=O)N1CCCC1	Bst PK mod inconclusive
CCOC(=O)Nc1ccc2c(c1)Nc1ccccc1S2	Tau filament bind inconclusive
Clc1ccc(-c2cn3c(n2)CCC3)cc1	Bst PK mod inconclusive, Luciferase inh 12.6µM (no result: Casp7 inh, Caspase-1 inhib, Tau filament bind)
CN(C)CCCN1c2ccccc2Sc2ccccc21	Tau filament bind 10µM
Cc1ccc(C)c(SCC(=O)Nc2nnc(-c3ccccc3)o2)c1	Bst PK mod 3.1 (no result: Casp7 inh)
COc1ccc(-c2ncc3ccccn23)cc1	Luciferase inh 16µM, Tau filament bind 20µM (no result: Bst PK mod)
Cc1cc(NC(=O)c2ccc3c(c2)OCCO3)no1	Bst PK mod 3, Luciferase inh 2µM
O=c1c(-c2ccccc2)nc2cnc(N3CCNCC3)nc2n1Cc1ccc(F)cc1	Casp7 inh inconclusive (no result: Bst PK mod, Caspase-1 inhib)
Cc1ccc(S(=O)(=O)N(CC(=O)O)Cc2cccc(C)c2)cc1	none (no result: Bst PK mod, Luciferase inh, Tau filament bind)
Cc1ccccc1-c1cc(NCc2ccccc2)ncn1	none (no result: Bst PK mod)
CCSc1nncn1/N=C/c1ccc(OC)c(OC)c1	none (no result: Bst PK mod)
Cc1ccc(N=Nc2c(O)ccc3cc(S(=O)(=O)O)ccc23)cc1	Tau filament bind 3.16µM (no result: Bst PK mod)
O=C(Nc1cccc(-c2cn3cccnc3n2)c1)c1ccco1	none (no result: Bst PK mod)
CCN(CC)c1ccc2cc(C(=O)Nc3ccccn3)c(=O)oc2c1	Luciferase inh 1µM (no result: Casp7 inh, Caspase-1 inhib, Tau filament bind)
CCC(NC(C)C)C(O)c1ccc(O)c(O)c1 (centres undefined)	none (no result: Casp7 inh, Caspase-1 inhib, Tau filament bind)
CCOC(=O)c1nn(-c2ccc(OC)cc2)c(=O)c2c(NC(=O)c3ccco3)scc12	none
CC(=O)C1=C(C)NC(SCC(=O)c2ccc(Cl)c(Cl)c2)=C(C#N)C1c1ccco1 (centres undefined)	Casp7 inh inconclusive, Tau filament bind 1µM (no result: Bst PK mod, Caspase-1 inhib)
Cc1ccc(-c2cccc(NC(=O)C3C(C(=O)O)[C@@H]4C=C[C@H]3C4)c2)o1 (some centres undefined)	Bst PK mod 5.7, Tau filament bind inconclusive
CCN(CC)c1ccc2cc(C(=O)Nc3cccnc3N3CCOCC3)c(=O)oc2c1	Casp7 inh inconclusive (no result: Caspase-1 inhib)
O=C(/C=C/c1ccccc1)N1CCCC1CO (centres undefined)	none (no result: Bst PK mod, Luciferase inh, Tau filament bind)
O=C(O)[C@@H](O)[C@@H](O)[C@@H](O[C@H]1O[C@@H](CO)[C@@H](O)[C@@H](O)[C@@H]1O)[C@@H](O)CO	none (no result: Bst PK mod)
COc1ccc(S(=O)(=O)N2CCCC(C(=O)Nc3ccc(OC)c(OC)c3)C2)cc1 (centres undefined)	none

Assay outcomes as filed in PubChem BioAssay.
